From PubChem BioAssay (NCATS)
Records with an inconclusive call do not appear. Active and inactive are the calls of the source. The call rests on the fitted dose curve; in most records, active means well fitted cell-killing curve with a large enough effect; inconclusive means small, poorly fitted or top-dose-only effect, or effect the other way; inactive means no such curve, though single readings can be large or run the other way.

Test: Viability qHTS for spleen associated tyrosine kinase inhibitor (SYKi) drug resistant MV4-11 cells (AID 1963824); further: nearly all actives have a fitted effect of over 35% in size
Details: SYKi-resistant MV4-11 viability, CellTiter-Glo, 72 h; series mostly up to 45 µM
Summary of the method: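 CellTiter-Glo luminescence, read 10 min after reagent addition, reports viability after a 72 hr compound exposure. Cells are an MV4-11 line made resistant to SYK inhibition, seeded at 500 per well onto compound-containing plates.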
Potency means the concentration at half of the fitted maximal effect.

Compound	Potency
CC1(C)CC[C@]2(C(=O)O[C@@H]3O[C@H](CO)[C@@H](O)[C@H](O)[C@H]3O)CC[C@]3(C)C(=CCC4[C@@]5(C)CC[C@H](O[C@@H]6O[C@H](C(=O)O)[C@H](O)[C@H](O)[C@H]6O)C(C)(C)C5CC[C@]43C)[C@@H]2C1 (some centres not stated)	4.85 µM (active)
CC(=O)OC12CC(C)C(O)C1/C=C(/COC1OC(CO)C(O)C(O)C1O)CCC1C(/C=C(\C)C2=O)C1(C)C (configuration not stated)	inactive
CC(C)[C@H]1CCC(CO)=C[C@@H]1/C=C(\CO)C(=O)O	inactive
CC1(C)[C@@H]2CC=C(CO[C@@H]3O[C@H](CO[C@@H]4OC[C@H](O)[C@H](O)[C@H]4O)[C@@H](O)[C@H](O)[C@H]3O)[C@H]1C2	inactive
COc1cc(C[C@H]2C(=O)OC[C@@H]2Cc2ccc(OC)c(OC)c2)ccc1O	0.255 µM (active)
Cc1noc2c1-c1ccccc1C(c1ccc(Cl)cc1)=N[C@H]2CC(N)=O	0.332 µM (active)
CC(C)=CCC/C(C)=C/COCC1OC(n2ccc(=O)[nH]c2=O)C(O)C1O (configuration not stated)	11.4 µM (active)
CCCCNc1ccc(-c2ccc(CN3CCOCC3)cn2)c(NC2CCC(O)CC2)c1 (configuration not stated)	0.0502 µM (active)
CC1OC2OC(=O)C3(C)CC4C5(CO5)C5=CC(=O)OC(C)(C)C5=CC(=O)C4(C)C(C1=O)C23 (configuration not stated)	5.02 µM (active)
O=C1Nc2ccccc2C(O)(c2ccccc2)C1O (configuration not stated)	inactive
COc1c2c(c(C)c3c1C(=O)OC3)OC1(C)CC(O)C34OC(OC)(CC(O)C3(C)C1C2)OC4(C)C (configuration not stated)	10 µM (active)
Cc1cc(OCCCS(C)(=O)=O)cc(C)c1-c1cccc(COc2ccc(C3=CC(=O)NS3=O)cc2)c1 (configuration not stated)	5.17 µM (active)
